Test in all cases: NCI-60 one-dose screen, 48 h (100 = growth as untreated, 0 = no growth, -100 = all killed)
What all share (conditions): 10 µM unless noted

Test [1] deals with HCT-15 colon.
Test [2] concerns HT29 colon.
Test [3] has as its system SNB-19 CNS.
The test system of test [4] is U251 CNS.
Test [5] has as its system PC-3 prostate.
Test [6] has as its system SK-MEL-5 melanoma.
Test [7] relates to UACC-62 melanoma.
The test system of test [8] is LOX IMVI melanoma.
For test [9], the system named is SK-MEL-28 melanoma.
Test [10] deals with SK-MEL-2 melanoma.
Test [11] has as its system EKVX NSCLC.
The test system of test [12] is SN12C renal.
Test [13] deals with UO-31 renal.
Test [14] has as its system TK-10 renal.
The test system of test [15] is ACHN renal.
Test [16] deals with A498 renal.
The subject of test [17] is CCRF-CEM leukemia.
The subject of test [18] is MOLT-4 leukemia.
In test [19] the test system is SNB-75 CNS.
The test system of test [20] is CAKI-1 renal.

“And” between values parts separate entries of the source, which are not always exact repeats. Identical values can stand only once. The panel holds about 83,000 compounds, 20% with a hit somewhere; the sample as a whole holds those more often.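 Treatment: one concentration, 48 hours, 96-well format. Scoring: percent growth, with anything below 10 considered active.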 The source made the active and inactive calls.

Regarding `O=C(O)c1cc(C(=O)O)cc([N+](=O)[O-])c1`, the growth in test [1] is 104% (inactive); in test [2] it was 105% (inactive); in test [3], 106% (inactive); in test [4], 100% (inactive); in test [5], 96.4% (inactive); in [6], 104% (inactive). Also, the growth was 105% (inactive) in test [7]; 97.4% (inactive) in test [8]; 118% (inactive) in test [9]; 102% (inactive) in [10]; 106% (inactive) in test [11]; 107% (inactive) in [12]. Moreover, the growth is 91.3% (inactive) in [13]; 102% (inactive) in [14]; 105% (inactive) in test [15]; 103% (inactive) in test [16]; 94.9% (inactive) in [17]; 98.4% (inactive) in [18].

As to `CCN(CC)CCCC(C)Nc1cnc(C(=O)Nc2cc(F)cc3cccnc23)cn1` (centres undefined), the growth is 11.8% (inactive) and 5.33% (active) in test [2]; 65.7% (inactive) and -54.3% (active) in test [19]; 83.1% (inactive) and -87.9% (active) in test [3]; 50.3% (inactive) and -76.1% (active) in [4]; 61% (inactive) and -52.7% (active) in [5]; 70% (inactive) and -92.2% (active) in test [6]. The growth in test [7] was 0.997% (active) and 17.5% (inactive); in [8], 33.3% (inactive) and -48.5% (active); in test [10], 96.7% (inactive) and 50% (inactive); in [11] it was 73.3% (inactive) and 19.2% (inactive); in [12] it was 54.5% (inactive) and 1.53% (active); in test [13], 29.1% (inactive) and -91.5% (active). In addition, the growth was 63.7% (inactive) and -48.8% (active) in test [14]; 36.6% (inactive) and -2.97% (active) in test [15]; 36.7% (inactive) and -38.3% (active) in [20]; 63% (inactive) in test [16]; 19.7% (inactive) and 3.49% (active) in test [17]; 22% (inactive) and 10.4% (inactive) in [18].

As to `C/C(=N\NC(=O)c1ccncc1)c1ccccc1O`, the growth is 29.7% (inactive) and 29.1% (inactive) in test [2]; 89.5% (inactive) and 50.9% (inactive) in [19]; 47.8% (inactive) and 46.6% (inactive) in [3]; 33.8% (inactive) and 33.4% (inactive) in test [4]; 44.4% (inactive) and 35.8% (inactive) in test [5]; 38.7% (inactive) and 50% (inactive) in test [6]. For the same compound, the growth in test [7] was 22% (inactive) and 30.6% (inactive); in test [8], 22.5% (inactive) and 10.9% (inactive); in test [9], 52.4% (inactive) and 63.1% (inactive); in test [10], 75.3% (inactive) and 18.8% (inactive); in [11] it was 16.5% (inactive) and 31.5% (inactive); in test [12], 45.9% (inactive) and 46.9% (inactive). For the same compound, the growth in test [13] is 31.3% (inactive) and 20.6% (inactive); in test [14], 34.7% (inactive) and 37.4% (inactive); in [15] it was 26.3% (inactive) and 26.5% (inactive); in [20] it was 10.4% (inactive); in test [16] it was 68.9% (inactive); in test [17], 16% (inactive) and 15.8% (inactive). In addition, the growth in test [18] is 7.82% (active) and 10.7% (inactive).

For the compound `Nc1nc(SC/C=C/CCl)c2[nH]cnc2n1`, the growth in [2] was 108% (inactive) and 95.5% (inactive); in test [19] it was 108% (inactive) and 101% (inactive); in test [3], 107% (inactive) and 102% (inactive); in [4], 99.1% (inactive) and 98.1% (inactive); in test [5] it was 99.6% (inactive) and 93.6% (inactive); in test [6], 103% (inactive) and 114% (inactive). Besides, the growth in test [7] is 104% (inactive) and 105% (inactive); in [8], 103% (inactive); in test [9], 115% (inactive) and 112% (inactive); in test [10] it was 120% (inactive) and 95% (inactive); in test [11], 95% (inactive) and 98.7% (inactive); in test [12] it was 108% (inactive) and 111% (inactive). Moreover, the growth in test [13] was 87% (inactive) and 94.3% (inactive); in test [14] it was 109% (inactive) and 95% (inactive); in test [15], 110% (inactive) and 101% (inactive); in test [20], 105% (inactive) and 112% (inactive); in test [16] it was 83.6% (inactive) and 91.6% (inactive); in [17], 96.6% (inactive). Also, the growth in [18] is 97.1% (inactive) and 76.3% (inactive).

Take `c1ccc(N(c2ccccc2)c2ccccc2)cc1`: the growth in [1] is 99.8% (inactive); in [2], 97% (inactive); in test [3] it was 102% (inactive); in test [4], 102% (inactive); in [5], 101% (inactive); in test [6], 113% (inactive). Moreover, the growth in test [7] is 104% (inactive); in [8], 94.5% (inactive); in test [9], 117% (inactive); in [10] it was 99.8% (inactive); in [11] it was 101% (inactive); in test [12], 106% (inactive). In addition, the growth was 86.8% (inactive) in test [13]; 98.9% (inactive) in test [14]; 103% (inactive) in [15]; 90.3% (inactive) in [20]; 117% (inactive) in test [16]; 98% (inactive) in test [17]. In addition, the growth in [18] is 95.4% (inactive).

As for `O=C(Nc1ccc([N+](=O)[O-])cc1Cl)c1cc(Cl)ccc1O`, the growth in [2] was -15.8% (active) and 3.08% (active); in test [19], -35.7% (active) and -48.7% (active); in test [3], 13.2% (inactive) and 21% (inactive); in test [4] it was 1.12% (active) and 16.7% (inactive); in [5] it was 2.75% (active) and 6.39% (active); in test [6], -89% (active). In addition, the growth is -65.7% (active) and -45.3% (active) in test [7]; -17.5% (active) and -58.5% (active) in test [8]; 5.94% (active) and -10% (active) in test [9]; -53.2% (active) and -51.7% (active) in test [10]; -3.89% (active) and 6.47% (active) in test [11]; -6.44% (active) and 3.08% (active) in [12]. Further, the growth in test [13] was -43.8% (active) and -31.8% (active); in [14] it was -5.15% (active) and 7.49% (active); in [20], -0.639% (active) and -4.62% (active); in test [16], -22% (active); in test [17], -20% (active) and 9.33% (active); in [18], -44.2% (active) and -6.34% (active).

With `COc1ccccc1NC(=O)OCC#CCOC(=O)Nc1ccccc1OC`, the growth in test [1] is 114% (inactive) and 88.6% (inactive); in [2] it was 100% (inactive) and 103% (inactive); in [19], 92.9% (inactive) and 84.7% (inactive); in test [4], 97.4% (inactive) and 96.4% (inactive); in test [5] it was 102% (inactive) and 89.3% (inactive); in [6] it was 94.2% (inactive) and 88.6% (inactive). The growth in [7] is 83.7% (inactive) and 73.2% (inactive); in test [8], 96.9% (inactive) and 100% (inactive); in test [9], 106% (inactive) and 88.1% (inactive); in [10], 95.2% (inactive) and 95% (inactive); in [11] it was 99% (inactive) and 96.1% (inactive); in test [12], 107% (inactive) and 92.4% (inactive). For the same compound, the growth in test [14] is 99.2% (inactive) and 91.2% (inactive); in [15] it was 104% (inactive) and 100% (inactive); in [20] it was 94.3% (inactive) and 88.6% (inactive); in [16] it was 87.5% (inactive) and 92.8% (inactive); in [17], 83.1% (inactive) and 91.5% (inactive); in [18] it was 72.4% (inactive).

Turning to `COc1ccc(S(=O)(=O)N2CCOCC2)cc1NC(=O)c1[nH]c(C)c2c1CCCCC2=O`, the growth in [2] is 112% (inactive) and 31.7% (inactive); in test [19], 101% (inactive) and 7.61% (active); in test [3], 98.7% (inactive) and 64.1% (inactive); in [4], 97.9% (inactive) and 63.2% (inactive); in [5], 46.4% (inactive); in test [6], 97.8% (inactive) and 70.9% (inactive). For the same compound, the growth in [7] is 98.2% (inactive) and 33.3% (inactive); in test [8], 98.6% (inactive) and 23.5% (inactive); in [9], 101% (inactive) and 62.5% (inactive); in test [10] it was 105% (inactive) and 67.5% (inactive); in [11] it was 103% (inactive) and 54% (inactive); in test [12], 98.3% (inactive) and 64.4% (inactive). Moreover, the growth in [13] is 90.5% (inactive) and 32% (inactive); in [14], 103% (inactive) and 28.5% (inactive); in test [20], 96.6% (inactive) and 15.7% (inactive); in test [16] it was 93.5% (inactive) and -15.8% (active); in [17], 111% (inactive) and 58.9% (inactive); in test [18], 104% (inactive) and 65.9% (inactive).

Regarding `CN(C)c1ccc2nc3ccc(N)cc3[n+](-c3ccccc3)c2c1`, the growth in test [2] is 32.5% (inactive) and 24.4% (inactive); in test [19], 18.6% (inactive) and 52.4% (inactive); in [3], 12.3% (inactive) and 21.1% (inactive); in test [4] it was 16% (inactive) and 3.13% (active); in [5] it was 22.2% (inactive) and 7.58% (active); in test [6], -5.68% (active) and -77.7% (active). In addition, the growth was 17% (inactive) and 13.4% (inactive) in [7]; 28% (inactive) and 6.03% (active) in test [8]; 37.6% (inactive) and 30.9% (inactive) in test [9]; 58.2% (inactive) in [10]; 27.8% (inactive) and 12.6% (inactive) in test [11]; 6.72% (active) and -36.4% (active) in test [12]. The growth in test [13] is 62.1% (inactive) and 31% (inactive); in [14], 20.6% (inactive); in [15], 73.5% (inactive) and 30.8% (inactive); in test [20] it was 94.2% (inactive) and -40.5% (active); in test [16], 67.5% (inactive) and 41.8% (inactive); in test [17], 24.6% (inactive) and 13.7% (inactive). Besides, the growth in test [18] was 23% (inactive) and 0.316% (active).

Turning to `Cc1cc(N=Nc2ccc(C)c(N=Nc3cc(C)c(N)cc3N)c2)c(N)cc1N`, the growth is 92.8% (inactive) and 40.8% (inactive) in [2]; 78% (inactive) and 72.7% (inactive) in test [19]; 97.7% (inactive) and 91.2% (inactive) in [3]; 97% (inactive) and 86.7% (inactive) in [4]; 64.6% (inactive) in test [5]; 100% (inactive) and 78.7% (inactive) in test [6]. Moreover, the growth in [7] was 91.7% (inactive) and 93.9% (inactive); in test [8] it was 90.8% (inactive) and 82.6% (inactive); in [10], 107% (inactive); in test [11] it was 67.1% (inactive) and 72.3% (inactive); in test [12], 95.6% (inactive) and 85.7% (inactive); in test [13], 63.9% (inactive) and 51.5% (inactive). Also, the growth in test [14] was 93.7% (inactive) and 92.3% (inactive); in test [15], 84.4% (inactive) and 81.8% (inactive); in test [20] it was 78.2% (inactive) and 78.7% (inactive); in test [16], 93.8% (inactive) and 85.9% (inactive); in test [17] it was 84.5% (inactive) and 61.3% (inactive); in test [18] it was 64.4% (inactive) and 61.8% (inactive).

Values taken from PubChem BioAssay (NCI).
